{"source": "PubChem BioAssay (NCATS)", "key": {"[1]": {"assay": "qHTS for Inhibitors of the Functional Ribonucleoprotein Complex (vRNP) of Lassa (LASV) Arenavirus: LASV Primary Screen - GLuc reporter signal (AID 1347082; calls by dose curve; tested in HEK293 reporter line; also: nearly all actives have a fitted effect of over 60% in size)"}, "[2]": {"assay": "qHTS for Inhibitors of the Functional Ribonucleoprotein Complex (vRNP) of Lassa (LASV) Arenavirus: Viability assay - alamar blue signal for LASV Primary Screen (AID 1347083; calls by dose curve; tested in HEK293 reporter line; also: nearly all actives have a fitted effect of over 80% in size)"}, "[3]": {"assay": "qHTS for Inhibitors of the Functional Ribonucleoprotein Complex (vRNP) of Lymphocytic Choriomeningitis Arenaviruses (LCMV): Viability assay - alamar blue signal for LCMV Primary Screen (AID 1347085; calls by dose curve; tested in HEK293 reporter line; also: nearly all actives have a fitted effect of over 80% in size)"}, "[4]": {"biological_target": "Nucleoprotein (Lymphocytic choriomeningitis virus (strain Armstrong)) (UniProt P09992)", "sequence (P09992 whole entry, looked up)": "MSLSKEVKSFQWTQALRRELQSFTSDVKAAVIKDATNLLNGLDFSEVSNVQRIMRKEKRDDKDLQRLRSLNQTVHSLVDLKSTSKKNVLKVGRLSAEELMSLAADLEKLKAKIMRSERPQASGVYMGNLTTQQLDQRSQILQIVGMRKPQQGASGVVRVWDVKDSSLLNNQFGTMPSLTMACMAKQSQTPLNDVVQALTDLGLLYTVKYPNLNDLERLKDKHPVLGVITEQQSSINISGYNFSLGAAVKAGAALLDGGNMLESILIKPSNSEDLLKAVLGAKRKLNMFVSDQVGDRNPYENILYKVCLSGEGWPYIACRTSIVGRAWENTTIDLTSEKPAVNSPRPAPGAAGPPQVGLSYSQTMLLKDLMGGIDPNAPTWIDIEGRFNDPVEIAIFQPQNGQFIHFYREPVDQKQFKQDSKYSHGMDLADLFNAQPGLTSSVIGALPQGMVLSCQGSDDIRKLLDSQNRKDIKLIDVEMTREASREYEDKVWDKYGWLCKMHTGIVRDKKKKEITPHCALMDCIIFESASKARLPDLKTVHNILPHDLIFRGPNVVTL", "assay": "qHTS for Inhibitors of the Functional Ribonucleoprotein Complex (vRNP) of Lymphocytic Choriomeningitis Arenaviruses (LCMV): LCMV Primary Screen - GLuc reporter signal (AID 1347086); also: nearly all actives have a fitted effect of over 70% in size"}, "[5]": {"assay": "Cytotoxicity counterscreen for inhibitors of SARS-CoV-2 cell entry (AID 1645845); also: nearly all actives have a fitted effect of over 50% in size", "summary_of_the_method": "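Expi293F/hACE2 cells seeded overnight; cpd pin-transferred in DMSO, 1 h preincubation, + media, 48 h 37 C 5% CO2; ATPLite 1step luminescence; normalized to cells and no cells.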"}, "[6]": {"assay": "Primary qHTS to identify inhibitors of SARS-CoV-2 cell entry (AID 1645846); also: nearly all actives have a fitted effect of over 45% in size", "conditions": "activity change, negative = inhibition: at 57.1 µM (top of the series) unless noted", "summary_of_the_method": "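Using luciferase-reporting pseudoviruses carrying Wuhan-Hu-1 spike, the screen tracks entry into stably ACE2-expressing cells over 48 hr. Activity is expressed relative to spike particles versus particles lacking any fusion protein.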"}, "CRL-7250": {"tested_on": "CRL-7250", "assay": "qHTS assay to identify novel small-molecules to repurpose for Merkel cell carcinoma treatment (AID 1296009; active = well fitted curve in the direction sought with a large enough effect; an effect the other way counts as inactive or inconclusive; also: nearly all actives have a fitted effect of over 60% in size)", "conditions": "MCC and control cell lines, CellTiter-Glo viability, 72 h; series mostly up to 92 µM", "summary_of_the_method": "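qHTS format: cells treated with library compounds in DMSO across 8 (NPC) or 11 (MIPE) concentrations. Readout after 72 hr at 37 degree celsius was CellTiter-Glo luminescence.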"}, "[7]": {"assay": "Validation screen for inhibitors of Lassa infection (AID 463096)"}, "[8]": {"assay": "Inducers of the Endoplasmic Reticulum Stress Response (ERSR) in human glioma: Validation (AID 504836; active = well fitted curve in the direction sought with a large enough effect; an effect the other way counts as inactive or inconclusive)", "summary_of_the_method": "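Stably transfected U87-MG human glioma cells carrying a GRP78-based luminescent sensor were seeded at 1000 cells/well, pin-dosed with compounds and incubated 16 h. Luciferase reagent was then added, and end-point luminescence was read after 10 min at room temperature.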"}, "[9]": {"assay": "qHTS profiling of the MIPE4 collection as inhibitors of Plasmodium falciparum (3D7) proliferation (AID 743344; call rule not given here)", "conditions": "P. falciparum 3D7 in erythrocytes, SYBR Green DNA fluorescence, 72 h; at 28.5 µM (top of the series) unless noted", "summary_of_the_method": "(§1)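 Erythrocytes infected with P. falciparum (0.3% parasitemia, 2.5% hematocrit) incubated with compounds 72 h at 37 C, 5% CO2. Lysis with saponin/Triton buffer containing SYBR Green I, overnight at room temperature in the dark; DNA fluorescence (485/535 nm) normalised to 0.29 uM artemisinin and DMSO.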"}, "[10]": {"assay": "qHTS profiling of the MIPE4 collection as inhibitors of Plasmodium falciparum (DD2) proliferation (Rep 2) (AID 743346; call rule not given here)", "conditions": "P. falciparum Dd2 in erythrocytes, SYBR Green DNA, 72 h; at 28.5 µM (top of the series) unless noted", "summary_of_the_method": "as §1"}, "[11]": {"assay": "qHTS profiling of the MIPE4 collection as inhibitors of Plasmodium falciparum (HB3) proliferation (AID 743347; call rule not given here)", "conditions": "P. falciparum HB3 in erythrocytes, SYBR Green DNA, 72 h; at 28.5 µM (top of the series) unless noted", "summary_of_the_method": "as §1"}, "[12]": {"biological_target": "Bile acid receptor (Homo sapiens) (UniProt Q96RI1)", "sequence (Q96RI1 whole entry, looked up)": "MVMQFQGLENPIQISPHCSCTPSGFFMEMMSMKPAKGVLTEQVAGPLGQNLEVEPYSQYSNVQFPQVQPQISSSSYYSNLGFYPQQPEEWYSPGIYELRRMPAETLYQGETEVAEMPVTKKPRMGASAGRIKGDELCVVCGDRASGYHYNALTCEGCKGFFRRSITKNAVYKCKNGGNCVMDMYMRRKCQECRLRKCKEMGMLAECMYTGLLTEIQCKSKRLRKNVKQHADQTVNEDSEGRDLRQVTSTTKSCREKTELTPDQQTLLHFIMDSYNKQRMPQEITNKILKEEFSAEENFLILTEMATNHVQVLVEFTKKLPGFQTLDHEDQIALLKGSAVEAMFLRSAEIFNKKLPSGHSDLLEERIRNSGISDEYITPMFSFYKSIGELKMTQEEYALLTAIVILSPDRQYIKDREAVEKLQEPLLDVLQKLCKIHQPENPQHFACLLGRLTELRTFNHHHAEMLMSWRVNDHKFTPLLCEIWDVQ", "assay": "qHTS assay for small molecule agonists of farnesoid X receptor signaling (AID 588527)", "conditions": "HEK293T FXR-UAS-bla, beta-lactamase ratio, 16 h; activation: stronger effect = higher value", "summary_of_the_method": "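FXR-UAS-bla HEK293T cells (10% dialyzed FBS) preincubated 5-7 h at 37 C, then compounds at up to 92 uM for 16 h at 37 C. CCF4 beta-lactamase read-out after 2 h RT. Normalized to chenodeoxycholic acid (100 uM) and DMSO; Hill fit gave EC50 and efficacy.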"}, "[13]": {"biological_target": "Peroxisome proliferator-activated receptor delta (Homo sapiens) (UniProt Q03181)", "sequence (Q03181 whole entry, looked up)": "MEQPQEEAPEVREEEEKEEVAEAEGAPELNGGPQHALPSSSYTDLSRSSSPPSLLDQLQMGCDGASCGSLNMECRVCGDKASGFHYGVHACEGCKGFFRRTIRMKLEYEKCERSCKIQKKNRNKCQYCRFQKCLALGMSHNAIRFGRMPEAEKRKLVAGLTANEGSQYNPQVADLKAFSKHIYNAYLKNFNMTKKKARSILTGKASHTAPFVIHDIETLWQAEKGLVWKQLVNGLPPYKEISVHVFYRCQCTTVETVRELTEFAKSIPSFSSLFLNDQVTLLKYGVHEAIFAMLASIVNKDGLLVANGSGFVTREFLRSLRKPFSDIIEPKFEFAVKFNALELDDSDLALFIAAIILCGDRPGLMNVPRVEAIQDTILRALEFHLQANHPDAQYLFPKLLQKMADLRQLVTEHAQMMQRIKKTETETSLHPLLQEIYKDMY", "assay": "qHTS assay for small molecule agonists of peroxisome proliferator-activated receptor delta signaling (AID 588534)", "summary_of_the_method": "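Cells carrying a PPAR-delta beta-lactamase reporter were treated with compounds for 18 h at 37 °C in agonist mode. CCF4 fluorescence was read after 2 h; EC50 and efficacy from Hill fits.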"}, "[14]": {"assay": "Confirmatory qHTS to identify inhibitors of SARS-CoV-2 cell entry (AID 1645844)", "summary_of_the_method": "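HEK293-ACE2 cells (Expi293F stably expressing human ACE2) were pretreated with compounds for 1 hr at 37C, then infected with MLV-based particles carrying Wuhan-Hu-1 spike (C-terminal 19-aa truncation). Luciferase luminescence read after 48 hr; normalized to spike PP (100%) and bald PP (0%).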"}, "[15]": {"assay": "VSVG counterscreen qHTS to identify inhibitors of SARS-CoV-2 cell entry (AID 1645847)", "summary_of_the_method": "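Entry of VSV-G pseudotyped particles into human ACE2-expressing HEK293 cells was measured by luciferase luminescence 48 h after infection, with compound added 1 h beforehand.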"}}, "note": "Results filed as inconclusive are left out. A call without a number means that no potency is given here. The source made the active and inactive calls. Unless noted, calls follow the shape of the full dose curve."}
{"smiles": "O=c1[nH]c(=O)n(C2CCCO2)cc1F", "note": "(stereo not drawn)", "values": [{"measurement": "Potency", "setting": "[1]", "value": "inactive"}, {"measurement": "Potency", "setting": "[2]", "value": "inactive"}, {"measurement": "Potency", "setting": "[3]", "value": "inactive"}, {"measurement": "Potency", "setting": "[4]", "value": "inactive"}, {"measurement": "Potency", "setting": "[5]", "value": "inactive"}, {"measurement": "activity change, negative = inhibition", "setting": "[6]", "value": -6.03, "unit": "%"}, {"measurement": "Potency", "setting": "CRL-7250", "value": "inactive"}]}
{"smiles": "O=C(c1cncc(Br)c1)N1CCC(N2CCCC2)CC1", "values": [{"measurement": "Potency", "setting": "[1]", "value": "inactive"}, {"measurement": "Potency", "setting": "[2]", "value": "inactive"}, {"measurement": "Potency", "setting": "[3]", "value": "inactive"}, {"measurement": "Potency", "setting": "[4]", "value": "inactive"}, {"measurement": "Potency", "setting": "[5]", "value": "inactive"}, {"measurement": "Potency", "setting": "[6]", "value": "inactive"}, {"measurement": "Potency", "setting": "CRL-7250", "value": "inactive"}]}
{"smiles": "Cc1cc(NC(=O)Nc2ccc(N(C)C)cc2)c2cc(F)cc(F)c2n1", "values": [{"measurement": "Potency", "setting": "[1]", "value": "inactive"}, {"measurement": "Potency", "setting": "[2]", "value": "inactive"}, {"measurement": "Potency", "setting": "[3]", "value": "inactive"}, {"measurement": "Potency", "setting": "[4]", "value": "inactive"}, {"measurement": "Potency", "setting": "[5]", "value": "inactive"}, {"measurement": "activity change, negative = inhibition", "setting": "[6]", "value": "-12.4% [at 27.1 µM]"}, {"measurement": "Potency", "setting": "CRL-7250", "value": "inactive"}]}
{"smiles": "O=C(O)C1CCCN(CCC=C(c2ccccc2)c2ccccc2)C1", "note": "(stereo not drawn)", "values": [{"measurement": "Potency", "setting": "[7]", "value": "inactive"}, {"measurement": "outcome", "setting": "[8]", "value": "inactive"}, {"measurement": "Potency", "setting": "[1]", "value": "inactive"}, {"measurement": "Potency", "setting": "[2]", "value": "inactive"}, {"measurement": "Potency", "setting": "[3]", "value": "inactive"}, {"measurement": "Potency", "setting": "[4]", "value": "inactive"}, {"measurement": "Potency", "setting": "[5]", "value": "inactive"}, {"measurement": "activity change, negative = inhibition", "setting": "[6]", "value": -1.36, "unit": "%"}, {"measurement": "Potency", "setting": "CRL-7250", "value": "inactive"}]}
{"smiles": "CC=CCC=CCCC(=O)[C@H]1O[C@@H]1C(N)=O", "values": [{"measurement": "parasite growth, % of DMSO control", "setting": "[9]", "value": 65.1, "unit": "%"}, {"measurement": "parasite growth, % of control (lower = inhibition)", "setting": "[10]", "value": 60, "unit": "%"}, {"measurement": "growth, % of control", "setting": "[11]", "value": 71.3, "unit": "%"}, {"measurement": "Potency", "setting": "[1]", "value": "inactive"}, {"measurement": "Potency", "setting": "[2]", "value": "inactive"}, {"measurement": "Potency", "setting": "[3]", "value": "inactive"}, {"measurement": "Potency", "setting": "[4]", "value": "inactive"}, {"measurement": "Potency", "setting": "CRL-7250", "value": "inactive"}]}
{"smiles": "O=C(CCN1CCN(C(=O)OCc2cc(Cl)cc(Cl)c2)CC1)c1ccc2[nH]c(=O)oc2c1", "values": [{"measurement": "Potency", "setting": "[1]", "value": "inactive"}, {"measurement": "Potency", "setting": "[2]", "value": "inactive"}, {"measurement": "Potency", "setting": "[3]", "value": "inactive"}, {"measurement": "Potency", "setting": "[4]", "value": "inactive"}, {"measurement": "Potency", "setting": "[5]", "value": "inactive"}, {"measurement": "activity change, negative = inhibition", "setting": "[6]", "value": -26.2, "unit": "%"}, {"measurement": "Potency", "setting": "CRL-7250", "value": "inactive"}]}
{"smiles": "Cc1cc(O)c2c(c1)C(=O)c1cccc(O)c1C2=O", "values": [{"measurement": "activation", "setting": "[12]", "value": "-2.98% (inactive)"}, {"measurement": "Potency", "setting": "[13]", "value": "inactive"}, {"measurement": "Potency", "setting": "[1]", "value": "inactive"}, {"measurement": "Potency", "setting": "[2]", "value": "inactive"}, {"measurement": "Potency", "setting": "[3]", "value": "inactive"}, {"measurement": "Potency", "setting": "[4]", "value": "inactive"}, {"measurement": "Potency", "setting": "[5]", "value": "inactive"}, {"measurement": "activity change, negative = inhibition", "setting": "[6]", "value": -17, "unit": "%"}, {"measurement": "Potency", "setting": "CRL-7250", "value": "inactive"}]}
{"smiles": "O=C(O)CCCc1c[nH]c2ccccc12", "values": [{"measurement": "activation", "setting": "[12]", "value": "-2.14% (inactive)"}, {"measurement": "Potency", "setting": "[1]", "value": "inactive"}, {"measurement": "Potency", "setting": "[2]", "value": "inactive"}, {"measurement": "Potency", "setting": "[3]", "value": "inactive"}, {"measurement": "Potency", "setting": "[4]", "value": "inactive"}, {"measurement": "Potency", "setting": "[5]", "value": "inactive"}, {"measurement": "activity change, negative = inhibition", "setting": "[6]", "value": 0.874, "unit": "%"}, {"measurement": "Potency", "setting": "CRL-7250", "value": "inactive"}]}
{"smiles": "CCC(c1ccc(O)cc1)C(CC)c1ccc(O)cc1", "note": "(stereo not drawn)", "values": [{"measurement": "Potency", "setting": "[1]", "value": "inactive"}, {"measurement": "Potency", "setting": "[2]", "value": "inactive"}, {"measurement": "Potency", "setting": "[3]", "value": "inactive"}, {"measurement": "Potency", "setting": "[14]", "value": "27.1 µM (active)"}, {"measurement": "Potency", "setting": "[5]", "value": "inactive"}, {"measurement": "activity change, negative = inhibition", "setting": "[6]", "value": -63.9, "unit": "%"}, {"measurement": "Potency", "setting": "[15]", "value": "30.4 µM (active)"}, {"measurement": "Potency", "setting": "CRL-7250", "value": "inactive"}]}
{"smiles": "O=C(Nc1nc2ccccc2n1CCN1CCOCC1)c1cccc([N+](=O)[O-])c1", "values": [{"measurement": "outcome", "setting": "[8]", "value": "inactive"}, {"measurement": "Potency", "setting": "[1]", "value": "inactive"}, {"measurement": "Potency", "setting": "[2]", "value": "inactive"}, {"measurement": "Potency", "setting": "[3]", "value": "inactive"}, {"measurement": "Potency", "setting": "[4]", "value": "inactive"}, {"measurement": "Potency", "setting": "[5]", "value": "inactive"}, {"measurement": "activity change, negative = inhibition", "setting": "[6]", "value": -0.348, "unit": "%"}, {"measurement": "Potency", "setting": "CRL-7250", "value": "inactive"}]}
